Measurements as given in PubChem BioAssay (NCATS).
Values joined by “and” are separate entries in the source; they are usually repeats but may differ in a detail not shown here. Equal values may be shown once. A number with no mark means an inactive call. Records with an inconclusive call do not appear. A call without a number means that no potency is given here. Active and inactive are the calls of the source. Unless noted, the call rests on the fitted dose curve; in most records, active means well fitted curve in the direction sought with a large enough effect; inconclusive means small, poorly fitted or top-dose-only effect, or another doubt; inactive means no such curve, though single readings can be large; an effect the other way counts as inactive or inconclusive.

Columns and labels:
[1] = Cell Viability - MRC5 (AID 434; calls by dose curve;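 further: potency means the concentration at half of the fitted maximal effect; cells exposed to compound for 40 hours at 37 °C; potency reflects cytotoxicity seen as loss of intracellular ATP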); settings: MRC5 lung fibroblast viability, qHTS
How it was run: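 AC50 values come from Hill-equation fits of intracellular ATP loss, measured by CellTiter-Glo luminescence. Normal lung fibroblasts (MRC5) had 40 hr compound treatment at 37 C, normalized between DMSO and 100 uM tamoxifen.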

[2] = Cell Viability - HUV-EC-C (AID 542); settings: HUV-EC-C endothelial cell viability, qHTS; series mostly up to 92.2 µM;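 further: cells exposed to compound for 40 hours; nearly all actives have a fitted effect of over 35% in size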
How it was run: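 CellTiter-Glo luminescence measured ATP loss in HUV-EC-C cells (1000/well) after 40 hr compound exposure at 37 °C, in complete culture medium. Concentration-response data were Hill-fitted to give AC50.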

[3] = Cellular Toxicity (caspase-3) HepG2 (AID 654); settings: HepG2 caspase-3 activation, luminescence; series mostly up to 92.2 µM;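 further: cells exposed to compound for 16 hours before reading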
How it was run: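 Caspase 3/7 activation is measured as a luminescence increase (aminoluciferin substrate) after 16 h compound exposure of human hepatocarcinoma HepG2 cells. AC50 values are Hill fits, scaled between DMSO baseline and 100 uM tamoxifen stimulation.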

[4] = Cellular Toxicity (caspase-3) HUV-EC-C (AID 656); settings: HUV-EC-C cells, caspase-3 activation (apoptosis); series mostly up to 92.2 µM
How it was run: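 HUV-EC-C cells (1000/well) in complete medium, compound-treated 16 h at 37 °C; caspase-3/7 activity read by Caspase-Glo 3/7 luminescence. Normalized to DMSO (basal) and 100 uM tamoxifen (100%); AC50 from Hill-equation concentration-response fits.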

[5] = Cellular Toxicity (caspase-3) SHSY5Y (AID 657); settings: SH-SY5Y caspase-3 activation; series mostly up to 91.7 µM
How it was run: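 SH-SY5Y human neuroblastoma cells, 1500/well, exposed to compound for 16 hours at 37 °C in complete medium. Caspase-3/7 activity read by Caspase-Glo luminescence after 1 hr at room temperature, normalized to DMSO and 10 uM staurosporine; AC50 from Hill fit.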

[6] = Cellular Toxicity (caspase-3) MRC-5 (AID 659); settings: MRC-5 cells, luminescence, normalized: DMSO 0%, 10 µM staurosporine 100%; series mostly up to 91.7 µM
How it was run: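 Luminescent Caspase-Glo 3/7 read-out (1 h, room temperature) after a 16 h, 37 °C compound exposure of MRC-5 lung fibroblasts at 1500 cells/well. Concentration-response AC50 from Hill equation; 0% DMSO, 100% 10 uM staurosporine.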

[7] = Cellular Toxicity (caspase-3) Mesangial (AID 660); settings: mesangial cells, normalized: DMSO 0%, 100 µM tamoxifen 100%; series mostly up to 91.7 µM;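 further: cells exposed to compound for 16 h before the caspase read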
How it was run: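 Caspase 3/7 activation measured by Caspase-Glo 3/7 luminescence (20 min, room temperature) following 16 h exposure of mesangial cells (1000/well); AC50 from Hill-equation fit, normalized to DMSO and 100 uM tamoxifen.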

[8] = Cellular Toxicity (caspase-3) SK-N-SH (AID 661); settings: SK-N-SH caspase-3 activation, qHTS, DMSO as zero, staurosporine as full; series mostly up to 91.7 µM
How it was run: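 Caspase 3/7 activation was read by luminogenic substrate cleavage after 16 hour treatment of SK-N-SH cells. Signal was scaled between DMSO and 10 uM staurosporine, and concentration-response data were fitted with the Hill equation for AC50.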

[9] = Cellular Toxicity (caspase-3) H-4-II-E (AID 663); settings: H-4-II-E rat hepatoma; Potency: caspase-3 activation; series mostly up to 92.2 µM;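 further: cells exposed to compound for 16 hr before readout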
How it was run: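 Caspase 3/7 activation measured by luminescent aminoluciferin substrate cleavage after 16 hr compound treatment of H-4-II-E cells in complete medium. Increase normalized between DMSO (basal) and 100 uM tamoxifen (100%); Hill-equation AC50 from concentration-response.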

[10] = Cellular Toxicity (caspase-3) N2a (AID 665); settings: N2a cells, luminescence, normalized: DMSO 0%, 10 µM staurosporine 100%; series mostly up to 92.2 µM;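 further: compound exposure lasted 16 h at 37 °C before readout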
How it was run: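 Caspase-3/7 activation measured as luminescence from Caspase-Glo reagent (1 h, room temperature) after 16 h compound exposure of mouse N2a cells. AC50 values from Hill-equation concentration-response, scaled between DMSO and 10 uM staurosporine.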

[11] = Cellular Toxicity (caspase-3) NIH 3T3 (AID 666); settings: NIH 3T3 caspase-3 activation, apoptosis/toxicity, 0% DMSO, 100% is 100 µM tamoxifen; series mostly up to 92.2 µM
How it was run: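 Caspase-Glo 3/7 luminescence reported caspase activation in 1000 NIH 3T3 cells/well after 16 h compound exposure at 37 C. DMSO set basal and 100 uM tamoxifen set 100% stimulation; concentration-response modeled with the Hill equation for AC50.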

[12] = Cellular Toxicity (caspase-3) Renal Proximal Tubule (AID 667); settings: renal proximal tubule cells, primary cells freshly taken from rat; Potency: caspase-3 activation; series mostly up to 91.7 µM;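 further: cells exposed to compound for 16 hours at 37 °C before detection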
How it was run: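 Freshly isolated primary rat kidney proximal tubule cells, 1000/well, treated 16 hr at 37 °C, then Caspase-Glo 3/7 luminescence after 1 hr. Normalized to DMSO and 10 uM staurosporine; AC50 from Hill fit.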

[13] = MultiTox-Fluor Cytotoxicity Assay - LYMP1-001 - Dead Cells (AID 946); settings: LYMP1-001 lymphoblastoid cells, dead-cell protease fluorescence; series mostly up to 92.2 µM; further: potency means the concentration at half of the fitted maximal effect
How it was run: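 Seed 2500 LYMP1-001 cells/well, incubate 5 hr at 37 C; add compound, 16 hr at 37 C; add MultiTox-Fluor reagent, 60 min RT; read dead-cell fluorescence Ex/Em=485/520. Normalize to DMSO and 15 uM tetraoctylammonium bromide.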

[14] = MultiTox-Fluor Cytotoxicity Assay - LYMP1-003 - Dead Cells (AID 961); settings: LYMP1-003 lymphoblastoid cells, dead-cell protease fluorescence; series mostly up to 92.2 µM; further: nearly all actives have a fitted effect of over 70% in size; further: potency means the concentration at half of the fitted maximal effect
How it was run: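 LYMP1-003 lymphoblastoid, 2500 cells/well, 5 hr settle then 16 hr cpd at 37 C; MultiTox-Fluor reagent 60 min RT; Ex/Em 485/520 dead-cell signal; norm. DMSO = 0%, 15 uM tetraoctylammonium bromide = 100%; Hill AC50.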

[15] = qHTS Assay for Identification of Small Molecule Inducers of Hypoxia Response (AID 2120; active means well fitted curve in the direction sought with a large enough effect in the signal ratio, with a control signal flat, not every such curve was filed as active; the % refers to the signal ratio); settings: hypoxia response reporter cells, beta-lactamase ratio readout; series mostly up to 104 µM
How it was run: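 Reporter induction read as the CCF4 blue/green (460nm/530nm) emission ratio after 2.5 h dye loading at room temperature. ME-180 HRE-beta-lactamase cells received titrated compounds for 17 h at 37 degrees Celsius; AC50 values derived.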

[16] = biological target: Peroxisome proliferator-activated receptor alpha (Homo sapiens) (UniProt Q07869); test: qHTS assay for small molecule agonists of the peroxisome proliferator-activated receptor alpha (PPARalpha) signaling pathway (AID 651778); settings: PathHunter PPARalpha complementation, chemiluminescence, 6 h; max response: stronger effect = higher value
Peroxisome proliferator-activated receptor alpha (Homo sapiens), sequence (Q07869 whole entry, looked up): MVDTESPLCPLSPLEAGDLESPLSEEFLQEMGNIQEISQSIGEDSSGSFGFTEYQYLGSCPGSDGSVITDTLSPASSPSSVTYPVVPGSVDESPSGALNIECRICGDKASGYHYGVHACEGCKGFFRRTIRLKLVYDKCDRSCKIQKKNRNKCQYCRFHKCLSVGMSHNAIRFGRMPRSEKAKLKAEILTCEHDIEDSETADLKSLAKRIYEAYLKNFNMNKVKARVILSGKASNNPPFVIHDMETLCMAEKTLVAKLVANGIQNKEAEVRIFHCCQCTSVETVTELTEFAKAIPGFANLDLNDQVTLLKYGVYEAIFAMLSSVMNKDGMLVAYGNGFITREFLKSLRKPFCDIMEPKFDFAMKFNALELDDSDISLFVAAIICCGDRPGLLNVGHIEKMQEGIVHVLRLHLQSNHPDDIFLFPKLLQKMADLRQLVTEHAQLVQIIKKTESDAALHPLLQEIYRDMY
How it was run: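 Chemiluminescence from complemented enzyme reported PPARalpha activation in cells after 6 hr of compound treatment at 37 C. The detection reagent was incubated for 60 min at room temperature, and compounds were scored as agonists.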

[17] = qHTS assay for small molecule agonists of the antioxidant response element (ARE) signaling pathway measured by Nrf2-dependant transcriptional activity - cell viability counter screen (AID 720653; active means well fitted curve in the direction sought with a large enough effect in the repeat runs; an effect the other way counts as inactive or inconclusive); settings: ARE-bla HepG2 viability, CellTiter-Glo ATP luminescence, 16 h; max response: stronger effect = lower value
How it was run: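 Cytotoxicity counter screen: intracellular ATP quantified by CellTiter-Glo luminescence in the same ARE-bla HepG2 plates, after 16 h compound exposure and a 2 h beta-lactamase substrate step.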

[18] = qHTS assay for cell viability of the p53RE-bla HCT-116 cell line (AID 743292); settings: p53RE-bla HCT-116 viability, ATP luminescence, 16 h; series mostly up to 95 µM; further: nearly all actives have a fitted effect of over 55% in size
How it was run: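 ATP-based luminescence, 16 h compound exposure at 37 C, p53RE-bla HCT-116 cells at 4,000/well.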

[19] = MultiTox-Fluor Cytotoxicity Assay - LYMP1-003 - Live Cells (AID 962); settings: LYMP1-003 lymphoblastoid cells, MultiTox-Fluor live-cell protease fluorescence; series mostly up to 92.2 µM;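 further: cytotoxic hits lower the live-cell protease signal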
How it was run: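 Live-cell protease activity (GF-AFC substrate, 405/510 nm, 60 min at room temperature) after 16 h, 37 C compound exposure of human lymphoblastoid LYMP1-003 cells; concentration-response fitted to the Hill equation for AC50.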

[20] = Cell Viability - LYMP1-003 - Assay at 24 hr (AID 963); settings: LYMP1-003 lymphoblastoid cell viability; series mostly up to 92.2 µM
How it was run: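 Concentration-response qHTS: ATP loss measured by CellTiter-Glo luminescence after 24 h compound exposure at 37 C. Cells were LYMP1-003 human lymphoblastoid, 2500 per well. AC50 derived via standard Hill equation modeling.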

SMILES	Potency [1] [µM]	Potency [2]	Potency [3]	Potency [4]	Potency [5]	outcome [6]	outcome [7]	outcome [8]	Potency [9]	outcome [10]	outcome [11]	Potency [12]	Potency [13]	Potency [14]	Potency [15]	max response [16]	max response [17]	Potency [18]	Potency [19]	Potency [20]
Nc1ccc(N)c(Cl)c1	> 92	inactive	inactive	inactive	inactive	inactive	inactive	inactive	inactive	inactive	inactive	inactive	inactive	inactive	inactive	0.817%	24%	inactive	–	–
CC(=O)CC(=O)Nc1ccccc1	> 92	inactive	inactive	inactive	inactive	inactive	inactive	inactive	inactive	inactive	inactive	inactive	inactive	inactive	inactive	0.169% and 0.0126%	-0.0894% and -4.18%	inactive	inactive	inactive
CN(C)c1ccc(C(=N)c2ccc(N(C)C)cc2)cc1	–	–	inactive	inactive	–	inactive	inactive	–	–	inactive	inactive	inactive	39.8 µM (active)	50.1 µM (active)	inactive	-0.198%	-25.3%	inactive	–	inactive
O=[N+]([O-])c1cc(Cl)c(Cl)c(Cl)c1Cl	> 92	inactive	inactive	inactive	inactive	inactive	inactive	inactive	inactive	inactive	–	inactive	25.1 µM (active)	50.1 µM (active)	inactive	-1.46%	-4.59%	inactive	inactive	inactive
NC(=O)Nc1nc2ccccc2[nH]1	> 92	inactive	inactive	inactive	inactive	inactive	inactive	inactive	inactive	inactive	inactive	inactive	inactive	inactive	inactive	-2.7%	-9.91%	inactive	inactive	inactive
O=Nc1ccc(Nc2ccccc2)cc1	–	–	inactive	inactive	inactive	inactive	inactive	inactive	–	inactive	inactive	inactive	–	–	inactive	-0.677% and -6.11%	-2.32% and -16.8%	inactive	–	–
CCCCC(CC)COP(=O)(OCC(CC)CCCC)OCC(CC)CCCC (centres undefined)	> 92	inactive	inactive	inactive	inactive	inactive	inactive	inactive	inactive	inactive	inactive	inactive	inactive	inactive	inactive	-6.02%	-10.8%	inactive	inactive	inactive
